Data as given in PubChem BioAssay.
The source made the active and inactive calls.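 Rule for the calls, unless noted: active = compound raises GLP1 secretion from the human gut endocrine cells, with no numeric limit stated; inactive = the rest.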

What was measured:
[1] = stimulators of nuclear beta-catenin in C2C12, primary screen, imaging, WNT3A-conditioned medium, mouse C2C12, NPC library (AID 1117326; in the data active = nuclear beta-catenin stimulation mostly above about 4.2%, no sharp cut-off; inactive = mostly below about 10%; note: reference of the scale not given here); details: stronger effect = higher value
[2] = stimulators of insulin release from INS-1E, primary screen, cell-based, 5 mM glucose, NPC library (AID 1117329;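 active = compound raises insulin release from rat beta cells at 5 mM glucose, no numeric limit stated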; note: reference of the scale not given here); details: rat INS-1E insulin secretion, at 10 µM, stronger effect = higher value
[3] = growth inhibition of GSK3B-pretreated HCT116 cells – cell-based, CellTiter-Glo, 0.2 to 20 µM (AID 1117336;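 active = compounds lowering colon cancer cell viability after pretreatment blocking the GSK3B kinase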); details: HCT116 viability after GSK3B inhibitor, at 20 µM, stronger effect = higher value
[4] = inhibition of endothelial tube formation, primary screen, imaging, VEGF stimulated, CD31 staining, tube area, NPC library (AID 1117340;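 active = compound that reduces growth-factor-driven endothelial tube area in a mixed cell culture, no cutoff stated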); details: VEGF-stimulated ADSC/ECFC co-culture, at 10 µM, stronger effect = higher value
[5] = glucagon-like peptide 1 release enhancers, primary assay, NCI-H716 cell line, NPC library (AID 1117341); details: NCI-H716 cells, at 10 µM, stronger effect = higher value; note: reference of the scale not given here
[6] = HCT116 colon cancer cell growth inhibition, primary screen, CellTiter-Glo luminescence, NPC library (AID 1117342;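 active = compounds that lower survival of HCT116 colon cancer cells in the luminescence readout, no numeric limit stated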); details: at 20 µM (top of the series)
[7] = CellTiter-Glo luminescent readout of SW480 viability loss, NPC library primary (AID 1117343;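 active = compounds that lower viability of the colon cancer cells in the luminescence readout, with no numeric limit stated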); details: CellTiter-Glo luminescence; at 20 µM (top of the series)
[8] = decreased DLD-1 cellular survival, CellTiter-Glo luminescent readout, NPC compound collection, primary HTS (AID 1117346;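 active = compounds that lower survival of DLD-1 colon cancer cells in the luminescence readout, no cutoff given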); details: DLD-1 viability, CellTiter-Glo luminescence; at 20 µM (top of the series)

COc1cc(C(=S)N2CCOCC2)ccc1O
0%: nuclear beta-catenin stimulation ([1]; stimulation, at 2 µM)
inactive: nuclear beta-catenin stimulation ([1]; at 10 µM) 1.6% | insulin secretion stimulation [2] 3.9% | viability decrease [3] -5.7% | tube area decrease [4] 1.9% | GLP1 secretion stimulation [5] -3.6% | inhibition of viability [6] -4.3% | viability decrease (inhibition) [7] -4.6% | viability decrease (inhibition) [8] -2.7%

NS(=O)(=O)c1ccc(Cl)c(S(N)(=O)=O)c1
-1%: nuclear beta-catenin stimulation ([1]; stimulation, at 2 µM)
inactive: nuclear beta-catenin stimulation ([1]; at 10 µM) -2.3% | insulin secretion stimulation [2] -1.3% | viability decrease [3] -4.9% | tube area decrease [4] 12.2% | GLP1 secretion stimulation [5] -0.9% | inhibition of viability [6] -6% | viability decrease (inhibition) [7] -5.6% | viability decrease (inhibition) [8] -7.1%

CCCC(=O)O[C@]1(C(=O)CC)CC[C@H]2[C@@H]3CCC4=CC(=O)CC[C@]4(C)[C@H]3[C@@H](O)C[C@@]21C
inactive: nuclear beta-catenin stimulation ([1]; at 10 µM) -0.2% | insulin secretion stimulation [2] 6.6% | viability decrease [3] 12.1% | tube area decrease [4] -2.7% | GLP1 secretion stimulation [5] 5.3% | inhibition of viability [6] 18.1% | viability decrease (inhibition) [7] 35.2% | viability decrease (inhibition) [8] 25.5%
1.5%: nuclear beta-catenin stimulation ([1]; stimulation, at 2 µM)

CCCCCCCCCCCCCCNCCO
inactive: nuclear beta-catenin stimulation ([1]; at 10 µM) 10.8% | insulin secretion stimulation [2] -1.5% | inhibition of viability [6] 32.6%
10.6%: nuclear beta-catenin stimulation ([1]; stimulation, at 2 µM)
active: viability decrease [3] 62.8% | tube area decrease [4] 103% | GLP1 secretion stimulation [5] 34.8% | viability decrease (inhibition) [7] 121% | viability decrease (inhibition) [8] 103%

CC(=O)/C=C/C=C1/C2CCC(C2)C1(C)C (centres undefined)
inactive: nuclear beta-catenin stimulation ([1]; at 10 µM) 1.2% | insulin secretion stimulation [2] 0.6% | viability decrease [3] -80% | tube area decrease [4] -0.7% | GLP1 secretion stimulation [5] 0.1% | inhibition of viability [6] -1.1% | viability decrease (inhibition) [7] 27% | viability decrease (inhibition) [8] -15.2%
3.3%: nuclear beta-catenin stimulation ([1]; stimulation, at 2 µM)

O=C(/C=C/c1ccccc1)NCCO
1.4%: nuclear beta-catenin stimulation ([1]; stimulation, at 2 µM)
inactive: nuclear beta-catenin stimulation ([1]; at 10 µM) 1.1% | insulin secretion stimulation [2] -2.3% | viability decrease [3] -9.8% | tube area decrease [4] 26.7% | GLP1 secretion stimulation [5] -1.5% | inhibition of viability [6] 12.9% | viability decrease (inhibition) [7] -3.5% | viability decrease (inhibition) [8] -16.4%

C=CC[N+]1([C@H]2C[C@H]3[C@@H]4CC[C@H]5C[C@H](OC(C)=O)[C@@H](N6CCCCC6)C[C@]5(C)[C@H]4CC[C@]3(C)[C@H]2OC(=O)CC)CCCCC1
inactive: nuclear beta-catenin stimulation ([1]; at 10 µM) -0.1% | insulin secretion stimulation [2] 1.45% | viability decrease [3] 27.6% | tube area decrease [4] -8.7% | GLP1 secretion stimulation [5] 8.2% | inhibition of viability [6] 32.5% | viability decrease (inhibition) [7] 23.4% | viability decrease (inhibition) [8] -2.8%
-2.6%: nuclear beta-catenin stimulation ([1]; stimulation, at 2 µM)

Nc1nc(=O)n([C@@H]2O[C@H](CO)[C@@H](O)[C@@H]2F)cc1I
1.8%: nuclear beta-catenin stimulation ([1]; stimulation, at 2 µM)
active: tube area decrease [4] 74%
inactive: nuclear beta-catenin stimulation ([1]; at 10 µM) 8% | insulin secretion stimulation [2] 0.8% | viability decrease [3] 2.9% | GLP1 secretion stimulation [5] -3.9% | inhibition of viability [6] 23.7% | viability decrease (inhibition) [7] 32.2% | viability decrease (inhibition) [8] 23.1%

CC(=O)Nc1ccc(S(=O)(=O)Nc2cc(C)on2)cc1
0.3%: nuclear beta-catenin stimulation ([1]; stimulation, at 2 µM)
inactive: nuclear beta-catenin stimulation ([1]; at 10 µM) 1.7% | insulin secretion stimulation [2] 0.5% | viability decrease [3] -7% | tube area decrease [4] -15.5% | GLP1 secretion stimulation [5] 0.1% | inhibition of viability [6] 0.8% | viability decrease (inhibition) [7] -14.4% | viability decrease (inhibition) [8] 2%

C[C@H]1C[C@H]2[C@@H]3CCC4=CC(=O)C=C[C@]4(C)[C@@]3(Cl)[C@@H](O)C[C@]2(C)[C@@]1(O)C(=O)CO
active: viability decrease (inhibition) [7] 70.7%
0.5%: nuclear beta-catenin stimulation ([1]; stimulation, at 2 µM)
inactive: nuclear beta-catenin stimulation ([1]; at 10 µM) 0.9% | insulin secretion stimulation [2] 6.9% | viability decrease [3] -136% | tube area decrease [4] 14.4% | GLP1 secretion stimulation [5] -0.3% | inhibition of viability [6] 15.8% | viability decrease (inhibition) [8] 13.2%

Nc1cc(C(F)(F)F)ccc1S
active: tube area decrease [4] 44.8% | GLP1 secretion stimulation [5] 20.5%
-0.9%: nuclear beta-catenin stimulation ([1]; stimulation, at 2 µM)
inactive: nuclear beta-catenin stimulation ([1]; at 10 µM) 0% | insulin secretion stimulation [2] 4.4% | viability decrease [3] 2.3% | inhibition of viability [6] 16.7% | viability decrease (inhibition) [7] -4.3% | viability decrease (inhibition) [8] 20.8%

CC(CCc1ccc2c(c1)OCO2)NN (centres undefined)
active: viability decrease [3] 57.8% | inhibition of viability [6] 84.6% | viability decrease (inhibition) [7] 97.6%
inactive: nuclear beta-catenin stimulation ([1]; at 10 µM) 0.2% | insulin secretion stimulation [2] -2.2% | tube area decrease [4] 23.7% | GLP1 secretion stimulation [5] 2.3% | viability decrease (inhibition) [8] 17.7%
0.2%: nuclear beta-catenin stimulation ([1]; stimulation, at 2 µM)

O=C1NC(c2ccccc2)(c2ccccc2)C(=O)N1COP(=O)(O)O
inactive: nuclear beta-catenin stimulation ([1]; at 10 µM) 1.6% | insulin secretion stimulation [2] -0.5% | viability decrease [3] -27% | tube area decrease [4] -13% | GLP1 secretion stimulation [5] 5.2% | inhibition of viability [6] -8.63% | viability decrease (inhibition) [7] -3.4% | viability decrease (inhibition) [8] -11%
3.6%: nuclear beta-catenin stimulation ([1]; stimulation, at 2 µM)

CC(C)Cc1ccc(C(C)C(=O)OCc2ccccn2)cc1 (centres undefined)
1.5%: nuclear beta-catenin stimulation ([1]; stimulation, at 2 µM)
inactive: nuclear beta-catenin stimulation ([1]; at 10 µM) -0.2% | insulin secretion stimulation [2] -0.3% | viability decrease [3] -24% | tube area decrease [4] -19.1% | GLP1 secretion stimulation [5] 0.1% | inhibition of viability [6] 22.8% | viability decrease (inhibition) [7] 40.9% | viability decrease (inhibition) [8] 19.1%

O=C(O)c1[nH]n(-c2ccc(S(=O)(=O)O)cc2)c(=O)c1N=Nc1ccc(S(=O)(=O)O)cc1
-1.1%: nuclear beta-catenin stimulation ([1]; stimulation, at 2 µM)
inactive: nuclear beta-catenin stimulation ([1]; at 10 µM) 1.7% | insulin secretion stimulation [2] 2.7% | viability decrease [3] -3.9% | tube area decrease [4] -8.4% | GLP1 secretion stimulation [5] -3% | inhibition of viability [6] 4.2% | viability decrease (inhibition) [7] -14% | viability decrease (inhibition) [8] 6.5%

C[C@@H](CN(C)C)CN1c2ccccc2Sc2ccccc21
inactive: nuclear beta-catenin stimulation ([1]; at 10 µM) 3% | viability decrease [3] -61.3% | tube area decrease [4] 0.6% | GLP1 secretion stimulation [5] 10.3% | inhibition of viability [6] 45.3% | viability decrease (inhibition) [8] 48.3%
-0.4%: nuclear beta-catenin stimulation ([1]; stimulation, at 2 µM)
active: insulin secretion stimulation [2] 15.1% | viability decrease (inhibition) [7] 103%
